These results are taken from article PMC7862700, “An all-to-all approach to the identification of sequence-specific readers for epigenetic DNA modifications on cytosine”.

Common to all, as to assay: DAPPL (digital affinity profiling via proximity ligation, sequencing); 10 mM Tris-HCl pH 7.5, 50 mM NaCl, 1 mM DTT, 4% glycerol, room temperature, 30 min; GST-TFs on glutathione beads, 16-mer random dsDNA library, 0.1% formaldehyde crosslink after washing; high values mean tight binding
One assay has as its target T1, FLI1 (Homo sapiens, UniProt Q01543 1-452).
T1 sequence: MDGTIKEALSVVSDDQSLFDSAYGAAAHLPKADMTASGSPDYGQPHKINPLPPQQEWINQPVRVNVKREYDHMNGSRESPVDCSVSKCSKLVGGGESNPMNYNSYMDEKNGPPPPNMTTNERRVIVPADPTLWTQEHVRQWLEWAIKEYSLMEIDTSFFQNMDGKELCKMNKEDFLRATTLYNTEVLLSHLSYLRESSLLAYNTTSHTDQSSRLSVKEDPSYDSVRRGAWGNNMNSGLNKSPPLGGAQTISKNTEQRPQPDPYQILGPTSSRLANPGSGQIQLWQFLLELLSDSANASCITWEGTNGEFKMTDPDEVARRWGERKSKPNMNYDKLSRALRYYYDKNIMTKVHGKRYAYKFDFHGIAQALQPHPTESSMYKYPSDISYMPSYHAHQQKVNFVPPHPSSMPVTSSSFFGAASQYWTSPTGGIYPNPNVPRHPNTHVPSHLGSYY
Particulars: protein: recombinant; tags: N-terminal GST; dsDNA, one strand shown. The gist of the method: (§1)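 Beads coated with glutathione captured GST-fused human transcription factors that had been expressed in yeast, and the factors were then given DNA barcodes and pooled with a tag-only sample. The pools were incubated with 200 nmole of a random double-stranded 16-mer DNA library in Tris/NaCl/DTT/glycerol buffer for 30 min at room temperature, washed, crosslinked with 0.1% formaldehyde and proximity-ligated with BsaI/T4 ligase at 37 °C for 1 h. PCR amplification and Illumina NextSeq500 sequencing came last. Binding signal is each hexamer's read frequency for a factor divided by its frequency for the tag-only sample.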

For the next assay, the target named is T2, ELK1 (Homo sapiens, UniProt P19419 1-428).
T2 sequence: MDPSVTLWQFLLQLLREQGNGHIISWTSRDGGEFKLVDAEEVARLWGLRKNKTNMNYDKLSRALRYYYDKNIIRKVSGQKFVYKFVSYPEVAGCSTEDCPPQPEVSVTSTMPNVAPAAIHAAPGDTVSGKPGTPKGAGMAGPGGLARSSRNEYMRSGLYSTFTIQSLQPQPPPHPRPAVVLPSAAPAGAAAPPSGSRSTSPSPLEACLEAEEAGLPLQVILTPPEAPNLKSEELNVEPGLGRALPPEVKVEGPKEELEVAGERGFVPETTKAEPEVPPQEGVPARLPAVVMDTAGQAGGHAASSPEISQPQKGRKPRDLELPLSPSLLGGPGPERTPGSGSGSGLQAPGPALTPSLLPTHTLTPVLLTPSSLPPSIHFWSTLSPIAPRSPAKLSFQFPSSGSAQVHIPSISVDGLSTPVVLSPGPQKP
Particulars: protein: recombinant; tags: N-terminal GST; dsDNA, one strand shown. A digest of the protocol: as §1

In another assay the target is T3, GABPA (Homo sapiens, UniProt Q06546 1-454).
T3 sequence: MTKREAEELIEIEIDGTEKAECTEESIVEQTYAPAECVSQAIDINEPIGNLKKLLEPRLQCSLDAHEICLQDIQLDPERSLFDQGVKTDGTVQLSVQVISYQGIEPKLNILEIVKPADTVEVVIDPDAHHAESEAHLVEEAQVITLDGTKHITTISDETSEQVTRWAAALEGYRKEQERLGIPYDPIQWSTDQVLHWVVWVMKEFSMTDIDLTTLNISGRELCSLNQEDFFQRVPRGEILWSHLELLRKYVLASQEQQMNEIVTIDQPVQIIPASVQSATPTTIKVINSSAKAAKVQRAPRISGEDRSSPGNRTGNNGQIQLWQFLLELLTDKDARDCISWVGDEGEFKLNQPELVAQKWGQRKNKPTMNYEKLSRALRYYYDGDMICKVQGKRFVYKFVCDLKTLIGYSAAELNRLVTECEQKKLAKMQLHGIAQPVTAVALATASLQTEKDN
Particulars: protein: recombinant; tags: N-terminal GST; dsDNA, one strand shown. The gist of the method:
as §1

Another assay addresses T4, ERG (Homo sapiens, UniProt P11308 1-479).
T4 sequence: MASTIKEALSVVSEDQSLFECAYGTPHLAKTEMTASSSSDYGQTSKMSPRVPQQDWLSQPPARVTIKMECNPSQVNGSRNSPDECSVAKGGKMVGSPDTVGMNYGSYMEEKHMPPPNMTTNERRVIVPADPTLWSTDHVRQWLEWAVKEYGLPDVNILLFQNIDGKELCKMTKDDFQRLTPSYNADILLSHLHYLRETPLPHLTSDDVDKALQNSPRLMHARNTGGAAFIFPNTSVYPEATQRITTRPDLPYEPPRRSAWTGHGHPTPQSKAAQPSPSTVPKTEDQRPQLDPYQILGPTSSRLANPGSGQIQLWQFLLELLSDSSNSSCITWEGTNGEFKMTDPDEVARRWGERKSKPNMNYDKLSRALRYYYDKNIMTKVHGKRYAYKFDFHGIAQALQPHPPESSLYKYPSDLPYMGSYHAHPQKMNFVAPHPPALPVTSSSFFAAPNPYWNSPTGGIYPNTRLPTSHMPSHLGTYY
The following applies: protein: recombinant; tags: N-terminal GST; dsDNA, one strand shown. A digest of the protocol: as §1

For another assay, the target named is ELF1 (Homo sapiens, UniProt P32519 1-619). Particulars: protein: recombinant; tags: N-terminal GST; dsDNA, one strand shown. The gist of the method:
as §1

A further assay deals with SPIB (Homo sapiens, UniProt Q01892 1-262). Particulars: protein: recombinant; tags: N-terminal GST; dsDNA, one strand shown. A digest of the protocol:
as §1

The target in another assay is T5, ELK3 (Homo sapiens, UniProt P41970 1-407).
T5 sequence: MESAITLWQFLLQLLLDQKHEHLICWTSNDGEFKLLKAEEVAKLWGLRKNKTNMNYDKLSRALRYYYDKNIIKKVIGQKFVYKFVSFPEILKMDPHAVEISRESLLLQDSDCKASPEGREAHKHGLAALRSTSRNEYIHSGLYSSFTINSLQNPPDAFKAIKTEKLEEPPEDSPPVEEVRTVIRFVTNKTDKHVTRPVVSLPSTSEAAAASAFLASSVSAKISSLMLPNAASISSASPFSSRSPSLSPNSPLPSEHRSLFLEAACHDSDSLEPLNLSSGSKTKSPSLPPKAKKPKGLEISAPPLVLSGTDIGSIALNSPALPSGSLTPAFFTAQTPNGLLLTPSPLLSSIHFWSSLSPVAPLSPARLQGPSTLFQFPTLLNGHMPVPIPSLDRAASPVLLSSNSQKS
Particulars: protein: recombinant; tags: N-terminal GST; dsDNA, one strand shown. A digest of the protocol: as §1

The target in a further assay is ETV5 (Homo sapiens, UniProt P41161 1-510). The following applies: protein: recombinant; tags: N-terminal GST; dsDNA, one strand shown. The gist of the method:
as §1

The target of another assay is HSF1 (Homo sapiens, UniProt Q00613 1-529). Particulars: protein: recombinant; tags: N-terminal GST; chain copies: 3; dsDNA, one strand shown. The gist of the method:
as §1

The target in the next assay is T6, SPIC (Homo sapiens, UniProt Q8N5J4 1-248).
T6 sequence: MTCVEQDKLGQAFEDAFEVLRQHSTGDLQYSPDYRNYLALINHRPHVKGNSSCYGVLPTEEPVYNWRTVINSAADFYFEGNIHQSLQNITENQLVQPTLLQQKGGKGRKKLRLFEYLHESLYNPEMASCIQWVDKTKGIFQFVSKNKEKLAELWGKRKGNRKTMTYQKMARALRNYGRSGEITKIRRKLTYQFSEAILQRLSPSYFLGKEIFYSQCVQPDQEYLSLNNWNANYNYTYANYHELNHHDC
The following applies: protein: recombinant; tags: N-terminal GST; dsDNA, one strand shown. The gist of the method: as §1

The target of another assay is ELF4 (Homo sapiens, UniProt Q99607 1-663). The following applies: protein: recombinant; tags: N-terminal GST; dsDNA, one strand shown. A digest of the protocol:
as §1

A further assay has as its target T7, ELK4 (Homo sapiens, UniProt P28324-2 1-405).
T7 sequence: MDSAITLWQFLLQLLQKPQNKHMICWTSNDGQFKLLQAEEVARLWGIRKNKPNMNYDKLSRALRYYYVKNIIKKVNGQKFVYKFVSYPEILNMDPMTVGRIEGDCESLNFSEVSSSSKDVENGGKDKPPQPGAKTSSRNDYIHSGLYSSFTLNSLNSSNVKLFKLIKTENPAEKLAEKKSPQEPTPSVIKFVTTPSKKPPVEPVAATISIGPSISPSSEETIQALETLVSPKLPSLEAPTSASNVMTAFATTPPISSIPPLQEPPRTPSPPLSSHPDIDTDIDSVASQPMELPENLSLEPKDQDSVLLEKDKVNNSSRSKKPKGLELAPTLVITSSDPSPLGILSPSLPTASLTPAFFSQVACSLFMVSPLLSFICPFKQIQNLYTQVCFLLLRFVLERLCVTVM
The following applies: protein: recombinant; tags: N-terminal GST; dsDNA, one strand shown. A digest of the protocol:
as §1

The target of a further assay is T8, ELF3 (Homo sapiens, UniProt P78545 1-371).
T8 sequence: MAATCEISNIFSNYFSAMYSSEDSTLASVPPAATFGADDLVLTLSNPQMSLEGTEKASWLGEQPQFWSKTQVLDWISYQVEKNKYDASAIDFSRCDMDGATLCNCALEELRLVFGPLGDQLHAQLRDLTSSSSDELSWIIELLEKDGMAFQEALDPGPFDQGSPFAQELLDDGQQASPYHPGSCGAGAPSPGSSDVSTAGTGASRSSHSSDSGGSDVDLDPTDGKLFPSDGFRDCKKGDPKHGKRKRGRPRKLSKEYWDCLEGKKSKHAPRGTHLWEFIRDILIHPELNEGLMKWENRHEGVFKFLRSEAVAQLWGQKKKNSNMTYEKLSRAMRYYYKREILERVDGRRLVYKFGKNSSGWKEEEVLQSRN
Particulars: protein: recombinant; tags: N-terminal GST; dsDNA, one strand shown. A digest of the protocol: as §1

Another assay has as its target CRX (Homo sapiens, UniProt O43186 1-299). The following applies: protein: recombinant; tags: N-terminal GST; dsDNA, one strand shown. The gist of the method: as §1
The next assay addresses SPI1 (Homo sapiens, UniProt P17947 1-270). Particulars: protein: recombinant; tags: N-terminal GST; dsDNA, one strand shown. The gist of the method: as §1
For another assay, the target named is T9, FEV (Homo sapiens, UniProt Q99581 1-238).
T9 sequence: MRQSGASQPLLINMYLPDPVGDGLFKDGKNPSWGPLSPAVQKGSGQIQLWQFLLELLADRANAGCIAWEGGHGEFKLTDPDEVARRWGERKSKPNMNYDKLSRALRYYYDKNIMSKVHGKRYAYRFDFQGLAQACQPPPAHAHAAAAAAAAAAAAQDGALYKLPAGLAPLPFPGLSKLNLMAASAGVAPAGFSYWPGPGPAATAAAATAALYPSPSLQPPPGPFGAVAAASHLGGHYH
Particulars: protein: recombinant; tags: N-terminal GST; dsDNA, one strand shown. A digest of the protocol:
as §1

A further assay has as its target ETV1 (Homo sapiens, UniProt P50549 1-477). The following applies: protein: recombinant; tags: N-terminal GST; dsDNA, one strand shown. A digest of the protocol:
as §1

Chain of ETV5 (P41161 whole entry): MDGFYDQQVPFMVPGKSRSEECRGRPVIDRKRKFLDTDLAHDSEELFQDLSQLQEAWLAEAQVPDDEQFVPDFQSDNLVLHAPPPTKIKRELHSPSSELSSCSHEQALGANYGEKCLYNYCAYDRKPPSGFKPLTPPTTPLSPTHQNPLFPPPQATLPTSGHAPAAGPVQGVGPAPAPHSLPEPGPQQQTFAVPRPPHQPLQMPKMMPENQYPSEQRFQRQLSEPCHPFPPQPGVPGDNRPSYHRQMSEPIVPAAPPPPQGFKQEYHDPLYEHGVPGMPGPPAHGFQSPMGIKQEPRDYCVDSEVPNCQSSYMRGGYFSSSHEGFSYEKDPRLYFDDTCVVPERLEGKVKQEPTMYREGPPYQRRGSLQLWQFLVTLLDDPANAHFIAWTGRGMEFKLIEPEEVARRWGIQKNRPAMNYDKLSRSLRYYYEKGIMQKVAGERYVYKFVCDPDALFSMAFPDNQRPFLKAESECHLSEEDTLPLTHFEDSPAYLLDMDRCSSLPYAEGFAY
Chain of SPIB (Q01892 whole entry): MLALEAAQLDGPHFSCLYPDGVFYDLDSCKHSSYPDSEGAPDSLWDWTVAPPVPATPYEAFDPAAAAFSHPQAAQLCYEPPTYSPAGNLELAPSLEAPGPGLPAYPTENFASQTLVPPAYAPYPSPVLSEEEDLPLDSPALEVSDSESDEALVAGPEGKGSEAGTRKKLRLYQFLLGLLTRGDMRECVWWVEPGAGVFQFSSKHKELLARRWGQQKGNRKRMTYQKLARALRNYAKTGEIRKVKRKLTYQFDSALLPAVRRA
Chain of HSF1 (Q00613 whole entry): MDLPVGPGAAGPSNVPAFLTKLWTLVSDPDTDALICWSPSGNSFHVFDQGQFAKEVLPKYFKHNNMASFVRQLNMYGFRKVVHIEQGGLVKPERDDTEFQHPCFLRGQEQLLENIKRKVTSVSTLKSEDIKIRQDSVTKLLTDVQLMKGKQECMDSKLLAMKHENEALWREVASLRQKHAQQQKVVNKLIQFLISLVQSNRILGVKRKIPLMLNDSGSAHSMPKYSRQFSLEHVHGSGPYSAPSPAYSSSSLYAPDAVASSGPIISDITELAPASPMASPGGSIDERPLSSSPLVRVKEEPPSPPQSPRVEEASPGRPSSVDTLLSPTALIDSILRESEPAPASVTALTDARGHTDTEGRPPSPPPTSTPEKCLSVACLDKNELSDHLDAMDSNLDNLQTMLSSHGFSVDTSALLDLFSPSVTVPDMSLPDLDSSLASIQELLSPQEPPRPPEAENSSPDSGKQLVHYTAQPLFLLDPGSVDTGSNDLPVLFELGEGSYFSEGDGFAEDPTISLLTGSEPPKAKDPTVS
Chain of CRX (O43186 whole entry): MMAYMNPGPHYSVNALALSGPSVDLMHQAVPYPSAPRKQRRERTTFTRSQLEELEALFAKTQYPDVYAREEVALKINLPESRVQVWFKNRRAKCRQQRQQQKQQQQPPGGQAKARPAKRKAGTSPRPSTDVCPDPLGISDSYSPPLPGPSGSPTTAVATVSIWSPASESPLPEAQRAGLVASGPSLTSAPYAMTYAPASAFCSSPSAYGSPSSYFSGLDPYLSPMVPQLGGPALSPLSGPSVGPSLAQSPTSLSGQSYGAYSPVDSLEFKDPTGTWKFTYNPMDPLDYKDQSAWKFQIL
Chain of ELF1 (P32519 whole entry): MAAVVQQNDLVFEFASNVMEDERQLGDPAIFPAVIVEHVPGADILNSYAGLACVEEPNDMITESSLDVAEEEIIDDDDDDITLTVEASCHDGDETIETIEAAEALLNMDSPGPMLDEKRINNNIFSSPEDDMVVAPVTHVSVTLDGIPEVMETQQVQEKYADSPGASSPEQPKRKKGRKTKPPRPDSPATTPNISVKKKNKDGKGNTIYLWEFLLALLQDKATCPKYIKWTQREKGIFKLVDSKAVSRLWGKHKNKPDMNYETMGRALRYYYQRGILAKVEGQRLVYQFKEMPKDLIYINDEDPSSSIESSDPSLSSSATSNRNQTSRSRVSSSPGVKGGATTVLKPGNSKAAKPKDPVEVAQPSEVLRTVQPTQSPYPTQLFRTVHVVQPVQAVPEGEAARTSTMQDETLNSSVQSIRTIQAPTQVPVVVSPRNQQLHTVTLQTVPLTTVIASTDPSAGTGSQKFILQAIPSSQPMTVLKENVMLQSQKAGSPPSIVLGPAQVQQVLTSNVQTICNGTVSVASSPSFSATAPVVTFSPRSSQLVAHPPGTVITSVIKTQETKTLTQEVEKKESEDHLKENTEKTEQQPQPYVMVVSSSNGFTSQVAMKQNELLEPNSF
Chain of ELF4 (Q99607 whole entry): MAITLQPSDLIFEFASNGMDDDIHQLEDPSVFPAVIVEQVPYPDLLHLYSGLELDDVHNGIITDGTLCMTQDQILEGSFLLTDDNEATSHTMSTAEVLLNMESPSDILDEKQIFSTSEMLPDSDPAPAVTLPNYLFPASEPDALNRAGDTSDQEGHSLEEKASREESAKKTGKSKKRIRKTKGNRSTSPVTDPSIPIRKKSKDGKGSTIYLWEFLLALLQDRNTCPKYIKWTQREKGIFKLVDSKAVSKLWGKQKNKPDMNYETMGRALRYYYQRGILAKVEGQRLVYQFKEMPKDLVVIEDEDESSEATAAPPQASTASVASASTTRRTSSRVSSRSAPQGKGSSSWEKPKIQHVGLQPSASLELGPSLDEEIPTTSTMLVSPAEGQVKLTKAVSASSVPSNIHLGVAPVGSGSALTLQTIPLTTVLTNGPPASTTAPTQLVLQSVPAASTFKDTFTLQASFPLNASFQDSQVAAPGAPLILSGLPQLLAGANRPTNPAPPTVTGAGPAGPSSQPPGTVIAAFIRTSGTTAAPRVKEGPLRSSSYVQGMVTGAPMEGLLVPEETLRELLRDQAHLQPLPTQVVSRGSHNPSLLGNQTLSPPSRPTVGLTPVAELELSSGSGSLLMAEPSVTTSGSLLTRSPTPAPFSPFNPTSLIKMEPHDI
Chain of ETV1 (P50549 whole entry): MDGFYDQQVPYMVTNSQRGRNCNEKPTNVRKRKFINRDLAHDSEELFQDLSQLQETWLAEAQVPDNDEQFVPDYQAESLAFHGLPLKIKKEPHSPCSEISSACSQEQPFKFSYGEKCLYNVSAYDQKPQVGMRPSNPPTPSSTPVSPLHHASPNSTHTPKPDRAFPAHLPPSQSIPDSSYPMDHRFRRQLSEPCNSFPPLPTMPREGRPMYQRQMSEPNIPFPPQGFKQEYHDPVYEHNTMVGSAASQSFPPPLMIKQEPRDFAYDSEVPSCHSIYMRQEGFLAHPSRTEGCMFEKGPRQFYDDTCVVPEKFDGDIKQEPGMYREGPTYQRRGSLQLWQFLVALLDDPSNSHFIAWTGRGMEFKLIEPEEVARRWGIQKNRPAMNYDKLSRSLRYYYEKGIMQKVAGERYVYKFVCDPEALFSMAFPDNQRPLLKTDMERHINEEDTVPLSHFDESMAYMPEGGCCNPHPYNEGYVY

Regarding AATCGA, the binding signal in the assay with FLI1 is 1 fold enrichment (6-mer frequency, TF over GST control); with ELK1, 1.06 fold enrichment (6-mer frequency, TF over GST control); with GABPA it was 1.07 fold enrichment (6-mer frequency, TF over GST control); with ERG, 1.02 fold enrichment (6-mer frequency, TF over GST control); with ELF1, 1.03 fold enrichment (6-mer frequency, TF over GST control); with SPIB it was 1.07 fold enrichment (6-mer frequency, TF over GST control). For the same sequence, the binding signal in the assay with ELK3 is 1.12 fold enrichment (6-mer frequency, TF over GST control); with ETV5, 1.05 fold enrichment (6-mer frequency, TF over GST control); with HSF1, 1.38 fold enrichment (6-mer frequency, TF over GST control); with SPIC, 1.11 fold enrichment (6-mer frequency, TF over GST control); with ELF4 it was 1.03 fold enrichment (6-mer frequency, TF over GST control); with ELK4 it was 1.03 fold enrichment (6-mer frequency, TF over GST control). Also, the binding signal with ELF3 was 1.11 fold enrichment (6-mer frequency, TF over GST control); with CRX, 1.2 fold enrichment (6-mer frequency, TF over GST control).
As for GCTTTT, the binding signal in the assay with FLI1 is 1.06 fold enrichment (6-mer frequency, TF over GST control); in the assay with ELK1 it was 1.05 fold enrichment (6-mer frequency, TF over GST control); in the assay with GABPA it was 1.16 fold enrichment (6-mer frequency, TF over GST control); with ERG, 1 fold enrichment (6-mer frequency, TF over GST control); with ELF1, 1.09 fold enrichment (6-mer frequency, TF over GST control); with SPI1, 1.33 fold enrichment (6-mer frequency, TF over GST control). Moreover, the binding signal in the assay with SPIB is 1.16 fold enrichment (6-mer frequency, TF over GST control); with ELK3 it was 1.11 fold enrichment (6-mer frequency, TF over GST control); in the assay with FEV, 1.07 fold enrichment (6-mer frequency, TF over GST control); with ETV5, 1.09 fold enrichment (6-mer frequency, TF over GST control); with HSF1 it was 1.12 fold enrichment (6-mer frequency, TF over GST control); in the assay with SPIC, 1.12 fold enrichment (6-mer frequency, TF over GST control). Further, the binding signal with ELF4 was 1.18 fold enrichment (6-mer frequency, TF over GST control); in the assay with ELK4, 1.17 fold enrichment (6-mer frequency, TF over GST control); in the assay with ELF3, 1.14 fold enrichment (6-mer frequency, TF over GST control); in the assay with CRX, 1.32 fold enrichment (6-mer frequency, TF over GST control); with ETV1, 1.1 fold enrichment (6-mer frequency, TF over GST control).
